# Data as given in PubChem BioAssay (Tox21).
# Where “and” joins values, the source holds several entries; their conditions need not be identical. Identical values can stand only once. Inconclusive results are not listed. A call without a number means that no potency is given here. The source holds several records for some structures; these can differ, active in one and inactive in another. Calls of active or inactive are those of the source. Unless noted, the call rests on the fitted dose curve; in most records, active means well fitted curve in the direction sought with a large enough effect in the repeat runs; inconclusive means weak or mixed curves; inactive means no such curve, though single readings can be large; an effect the other way counts as inactive or inconclusive.
# What was measured:
# [1] = qHTS assay to identify small molecule agonists of the hypoxia (HIF-1) signaling pathway - cell viability counter screen (AID 1224844; calls by dose curve; further: nearly all actives have a fitted effect of over 50% in size)
# Summary of the method: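 HRE-bla ME-180; 0.5% dFBS; cpd 17 h, 37C, 5% CO2; CellTiter-Glo lum., 30 min RT, post-FRET read, same wells.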
# [2] = qHTS assay to identify small molecule agonists of H2AX (AID 1224845; active means well fitted activation curve with a large enough effect in the signal ratio in the repeat runs, not every such curve was filed as active; the % refers to the signal ratio)
# Summary of the method: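 Wild-type CHO-K1 cells, plated overnight, exposed 3hr at 37C to 15 concentrations (0.76% DMSO final). Lysed, then HTRF anti-pH2AX (S139) cryptate and anti-H2AX-d2 antibodies, 24 hr room temperature; 665/620 nm emission read.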
# [3] = qHTS assay to identify small molecule agonists of the hypoxia (HIF-1) signaling pathway (AID 1224846; active means well fitted activation curve with a large enough effect in the signal ratio in the repeat runs, not every such curve was filed as active; the % refers to the signal ratio)
# Summary of the method: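 Reporter induction in HRE-bla ME-180 cells is taken as agonism: cells sit 5 hrs after plating, receive compounds or DMSO only, incubate 17 hrs at 37C under 5% CO2, and are loaded with CCF4-AM for beta-lactamase FRET measurement.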
# [4] = qHTS assay to identify small molecule agonists of H2AX - cell viability counter screen (AID 1224847; calls by dose curve; further: top concentration of the series differs between compounds; nearly all actives have a fitted effect of over 30% in size)
# Summary of the method: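 Quantitative HTS viability measurement: CHO-K1 wild-type cells in serum (10% FBS) medium, short 3 hr drug exposure at 37C with 0.76% DMSO, CellTiter-Glo luminescent detection.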
# [5] = qHTS RealTime-Glo MT Cell Viability Assay in HepG2 cells - 24 hour (AID 1224867); further: nearly all actives have a fitted effect of over 50% in size
# Summary of the method: (§1)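 HepG2 cells (600/well) were dispensed with RealTime-Glo reagents, incubated 5 h at 37 °C, then treated with compounds in DMSO for up to 40 h. Nonlytic NanoLuc luminescence reflecting viable cells was read at each stated time point.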
# [6] = qHTS RealTime-Glo MT Cell Viability Assay in HEK293 cells - 32 hour (AID 1224868); further: nearly all actives have a fitted effect of over 50% in size; further: potency means the concentration at half of the fitted maximal effect
# Summary of the method: (§2)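 HEK293 cells seeded with NanoLuc/prosubstrate reagent, rested 5 h at 37 C, then dosed and kept at 37 C up to 40 h. Nonlytic real-time luminescence from viable cells read at 0, 8, 16, 24, 32 and 40 h.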
# [7] = A CellTox Green Cytotoxicity Assay to monitor cytotoxicity in HEK293 cells - 0 hour (AID 1224869); further: nearly all actives have a fitted effect of over 50% in size
# Summary of the method: (§3)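 Tox21 screen in HEK293: membrane-impermeant cyanine dye fluoresces on binding dead-cell DNA; compound pinned 5 h post-seeding, plates held at 37 C, signal read repeatedly through 40 h.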
# [8] = A CellTox Green Cytotoxicity Assay to monitor cytotoxicity in HEK293 cells - 40 hour (AID 1224871); further: nearly all actives have a fitted effect of over 45% in size; further: potency means the concentration at half of the fitted maximal effect
# Summary of the method: as §3
# [9] = qHTS RealTime-Glo MT Cell Viability Assay in HEK293 cells - 16 hour (AID 1224872); further: nearly all actives have a fitted effect of over 50% in size; further: potency means the concentration at half of the fitted maximal effect
# Summary of the method: as §2
# [10] = qHTS RealTime-Glo MT Cell Viability Assay in HepG2 cells - 8 hour (AID 1224873); further: nearly all actives have a fitted effect of over 55% in size
# Summary of the method: (§4)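 HepG2 cells (600/well) mixed with RealTime-Glo MT reagent, settled 5 h at 37 C/5% CO2 before compound addition. Nonlytic NanoLuc luminescence from viable-cell prosubstrate reduction read repeatedly during 40 h treatment at 37 C.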
# [11] = A CellTox Green Cytotoxicity Assay to monitor cytotoxicity in HEK293 cells - 24 hour (AID 1224875); further: series mostly up to about 77 µM; nearly all actives have a fitted effect of over 45% in size
# Summary of the method: as §3
# [12] = A CellTox Green Cytotoxicity Assay to monitor cytotoxicity in HepG2 cells - 16 hour (AID 1224876); further: nearly all actives have a fitted effect of over 45% in size
# Summary of the method: (§5)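 Measurements at 0, 8, 16, 24, 32 and 40 h of treatment captured CellTox Green fluorescence in HepG2 cells that had been co-plated with reagent and preincubated 5 h at 37 C/5% CO2.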
# [13] = qHTS RealTime-Glo MT Cell Viability Assay in HepG2 cells - 32 hour (AID 1224877); further: nearly all actives have a fitted effect of over 55% in size
# Summary of the method: as §1
# [14] = A CellTox Green Cytotoxicity Assay to monitor cytotoxicity in HepG2 cells - 24 hour (AID 1224878); further: nearly all actives have a fitted effect of over 45% in size
# Summary of the method: as §5
# [15] = A CellTox Green Cytotoxicity Assay to monitor cytotoxicity in HepG2 cells - 40 hour (AID 1224879); further: nearly all actives have a fitted effect of over 40% in size
# Summary of the method: as §5
# [16] = qHTS RealTime-Glo MT Cell Viability Assay in HEK293 cells - 0 hour (AID 1224880)
# Summary of the method: (§6)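 HEK293 + NanoLuc + prosubstrate, 600 cells/well; 5 h, 37 C/5% CO2; compound 23 nL in DMSO by pintool; 37 C; luminescence read at 0, 8, 16, 24, 32 and 40 h time points.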
# [17] = qHTS RealTime-Glo MT Cell Viability Assay in HepG2 cells - 40 hour (AID 1224870); further: nearly all actives have a fitted effect of over 50% in size
# Summary of the method: as §4
# [18] = qHTS RealTime-Glo MT Cell Viability Assay in HEK293 cells - 40 hour (AID 1224874); conditions: RealTime-Glo luminescence; max response: stronger effect = lower value; further: nearly all actives have a fitted effect of over 50% in size; further: potency means the concentration at half of the fitted maximal effect
# Summary of the method: as §6
Structure (SMILES),outcome [1],outcome [2],outcome [3],outcome [4],Potency [5],Potency [6],outcome [7],Potency [8],Potency [9],Potency [10],Potency [11],outcome [12],outcome [13],Potency [14],Potency [15],outcome [16],outcome [17],max response [18],Potency [18]
CC(C)CC(C)O (stereo not drawn),inactive,inactive,inactive,inactive,inactive,inactive,inactive,inactive,inactive,inactive,inactive,inactive,inactive,inactive,inactive,inactive,–,–,–
OC1C(O)C(O)C(O)C(O)C1O (stereo not drawn),inactive,inactive,inactive,inactive,inactive,inactive,inactive,inactive,inactive,inactive,inactive,inactive,inactive,inactive,inactive,inactive,inactive,–,–
N[C@H](Cc1c[nH]c2ccccc12)C(=O)O,inactive,inactive,inactive,inactive,inactive,inactive,inactive,inactive,inactive,–,inactive,inactive,inactive,inactive,inactive,inactive,inactive,–,–
COc1ccc(CCC(C)=O)cc1,inactive,inactive,inactive,inactive,inactive,inactive,inactive,inactive,inactive,–,inactive,inactive,inactive,inactive,inactive,inactive,inactive,7.39% (inactive) and 0.508% (inactive),–
CCCCCCCCCCO,inactive,inactive,inactive,inactive,inactive,inactive,inactive,24.6 µM (active) and inactive,inactive,inactive,–,inactive,inactive,inactive,inactive,inactive,–,1.72% (inactive) and 1.45% (inactive),–
O=C(O)c1ccc(S(=O)(=O)N(Cl)Cl)cc1,inactive,inactive,inactive,inactive,inactive,49.3 µM (active) and inactive,inactive,inactive,49.3 µM (active) and inactive,inactive,inactive,inactive,inactive,inactive,inactive,inactive,–,0.122% (inactive),43.9 µM (active)
CCCCCCCCCCCCCCCCO,inactive,inactive,inactive,inactive,inactive,inactive,inactive,inactive,inactive,–,inactive,inactive,inactive,inactive,inactive,inactive,inactive,-1.41% (inactive),–
COc1ccc([N+](=O)[O-])cc1N,inactive,inactive,inactive,inactive,inactive,inactive,inactive,inactive,inactive,inactive,inactive,–,inactive,inactive,inactive,inactive,inactive,-5.95% (inactive) and 0.4% (inactive),–
O=[N+]([O-])c1ccc2nc[nH]c2c1,inactive,inactive,inactive,inactive,inactive,inactive,inactive,inactive,inactive,inactive,inactive,–,inactive,inactive,inactive,inactive,inactive,4.04% (inactive) and -21.2% (inactive),–
c1ccc(Oc2ccccc2)cc1,inactive,inactive,inactive,inactive,inactive,inactive,inactive,50.5 µM (active),inactive,inactive,inactive,–,inactive,inactive,inactive,inactive,–,–,–
CC(=O)c1ccc(O)cc1,inactive,inactive,inactive,inactive,inactive,inactive,inactive,inactive,inactive,inactive,inactive,–,inactive,inactive,inactive,inactive,–,–,–
CCNC(=S)NCC,inactive,inactive,inactive,inactive,inactive,inactive,inactive,inactive,inactive,–,inactive,inactive,inactive,inactive,inactive,inactive,inactive,-2.25% (inactive) and -1.34% (inactive),–
